Laboratory results from PubChem BioAssay AID932 (The Scripps Research Institute Molecular Screening Center, 2007).
The campaign covered roughly 200,000 compounds. About 5,100 (2.5%) were called active.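 How the source made its calls: active means activation above the screen-wide mean activation plus 3 SD (cut at about 130% in these data); inactive means the rest.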 Only a selection was taken, and actives are over-represented in it overall.

test: potentiators of IFN-gamma driven STAT1 reporter – cell-based, HTS, luciferase reporter, primary screen (AID 932); settings: NIH 3T3 STAT1-luciferase reporter, luminescence, at 5.5 µM, active compounds read high, 100% = IFN-gamma alone, no compound;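 further: raw ratio to IFN-gamma control signal so 100% means no change and 0% no light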

SMILES | activation (% of control)
CCCc1nnc(NC(=O)c2cccs2)s1 | 115% (inactive)
COC(=O)N/N=C/c1ccc(/C=N/NC(=O)OC)cc1 | 103% (inactive)
O=C(NCCN1C(=O)S/C(=C\c2cccnc2)C1=O)c1cccc(OC(F)F)c1 | 101% (inactive)
N/C(=N\OC(=O)/C=C/c1ccccc1)c1ccc(Br)cc1 | 98.9% (inactive)
COc1ccc(-c2nn(-c3ccccc3)cc2/C=C\C(=O)Nc2ccc(C(=O)O)cc2)cc1 | 103% (inactive)
CCC(=O)N1c2ccc(S(=O)(=O)CCC(=O)N3CCN(c4ccccc4)CC3)cc2CC1C (stereo not given) | 101% (inactive)
CCCCN(CC)C(=S)Nc1ccc2nc3n(c(=O)c2c1)CCCCC3 | 91% (inactive)
OC1CCCN(c2ncnc3c2nnn3Cc2c(F)cccc2Cl)C1 (stereo not given) | 102% (inactive)
Brc1ccc(-c2nnc(-c3ccccc3)o2)o1 | 138% (active)
CC(OC(=O)CNS(=O)(=O)/C=C/c1ccccc1)C(=O)Nc1ccc(S(=O)(=O)N2CCCC2)cc1 (stereo not given) | 89% (inactive)
CC(C)(C)n1nc2c(c1NC(=O)c1cc3ccccc3o1)CSC2 | 97.4% (inactive)
Clc1ccc(Nc2nc(-c3cccs3)cs2)nc1 | 196% (active)
COc1ccc(/C=N/Nc2nc3ccccc3o2)cc1OC | 153% (active)
CC(C)n1c(=O)[nH]c2cc(C(=O)Nc3ccccc3)ccc21 | 128% (inactive)
COc1cc(/C=N/n2c(C)n[nH]c2=S)ccc1OCc1ccccc1 | 144% (active)
COC(=O)c1c(C)[nH]c(C(=O)/C=C/c2ccc(Cl)cc2)c1C | 98.9% (inactive)
Cc1ccc(-c2csc(NC(=O)Cc3cccs3)n2)cc1C | 111% (inactive)
Cc1nc(-c2ccccc2)sc1C(=O)/C=C/N(C)C | 147% (active)
Clc1ccc(-c2ncc3ccccn23)c(Cl)c1 | 112% (inactive)
COc1ccc2oc(=O)c(C(=O)N3CCCc4ccccc43)cc2c1 | 97.1% (inactive)
Cc1ccc2nc3n(c(=O)c2c1)CCC3 | 106% (inactive)
N#Cc1c(NC(=O)C2CCCO2)sc2c1CCCCC2 (stereo not given) | 139% (active)

SMILES | activation (% of control)
Cn1cccc1/C=C1\SC(=O)N(CC(=O)Nc2ccc(F)cc2)C1=O | 100% (inactive)
Cc1cccc(NC(=O)Nc2cccc(Oc3c(F)c(F)c(F)c(F)c3F)c2)c1 | 101% (inactive)
CC(C)Cc1cc(C(=O)NCCc2ccccc2)no1 | 130% (active)
CC(=O)c1c(C)[nH]c(C(=O)OCC(=O)NCCC(C)C)c1C | 86.3% (inactive)
Cc1ccc(SCC(=O)c2sc(-c3ccccc3)nc2C)cc1 | 102% (inactive)
CCOC(=O)C1CCCN(C(=O)COc2ccc(N(C)S(=O)(=O)c3ccc(C)cc3)cc2)C1 (stereo not given) | 102% (inactive)
O=S(=O)(NCCc1ccc(F)cc1)c1cccc2cccnc12 | 102% (inactive)
O=c1cc(CO)oc(C(Nc2cccc(C(F)(F)F)c2)c2ccccn2)c1O (stereo not given) | 99.4% (inactive)
CC(=O)OC(COc1ccc(F)cc1)Cn1cnc2ccccc21 (stereo not given) | 103% (inactive)
Cc1occc1C(=O)Nc1nnc(C2CCCCC2)s1 | 107% (inactive)
COc1ccc(CCNC(=O)c2ccc(CS(=O)(=O)c3ccc(Br)cc3)o2)cc1OC | 84.6% (inactive)
S=C(NCCc1ccccc1)N1CCCCC1 | 122% (inactive)
O=C(c1cccc(C(=O)N2CCc3ccccc32)n1)N1CCc2ccccc21 | 95.1% (inactive)
O=C(NCc1cccs1)c1cc(-c2ccccn2)nc2ccc(Br)cc12 | 106% (inactive)
CCN1CCN(C(=O)CCN2C(=O)c3ccccc3C2=O)CC1 | 96.8% (inactive)
Cc1ccc(/C=N/NC(=O)Cn2ccc(C(F)(F)F)n2)o1 | 94.7% (inactive)
COc1ccc(C(=O)C2CCCN(C(=O)c3cc4nc(C)cc(C)n4n3)C2)cc1F (stereo not given) | 95.3% (inactive)
COc1ccc(-c2cc(C(=O)NCCCn3ccnc3)no2)cc1 | 110% (inactive)
Cc1ccc(-c2csc(NC(=O)c3cccs3)n2)cc1 | 123% (inactive)
Cc1ccc(N(CC(=O)Nc2cccc(N(C)S(C)(=O)=O)c2)S(C)(=O)=O)cc1 | 92.8% (inactive)
COc1ccc(Cc2nnc(NC(=O)c3cc(OC)c(OC)c(OC)c3)s2)cc1OC | 89.1% (inactive)
Cc1ccc(S(=O)(=O)N(C)C)cc1NC(=O)c1ccccc1Br | 106% (inactive)

SMILES | activation (% of control)
Cc1c(NC(=O)Nc2ccccc2)cccc1[N+](=O)[O-] | 83.6% (inactive)
Cc1ccccc1Nc1nc(N)nc(CSc2nnc3ccccn23)n1 | 120% (inactive)
Cc1cc(Cl)ccc1OCc1nc(-c2ccncc2)no1 | 151% (active)
O=C(Nc1cccc(O)c1)c1ccc(C(=O)c2ccccc2)o1 | 113% (inactive)
CN(C(=O)CSc1nncc2ccccc12)C1CCCCC1 | 131% (active)
CCOc1ccc(-c2nnc(-c3ccco3)o2)cc1 | 93.5% (inactive)
Cc1nc2sc(C(=O)c3ccccc3)c(N)c2c2c1CCCC2 | 113% (inactive)
CCN(CCn1cccn1)C(=O)CC1C(=O)NCCN1Cc1cccc(OC)c1OC (stereo not given) | 96.3% (inactive)
O=C(/C=C/NCc1ccc(F)cc1)c1ccccc1 | 117% (inactive)
COC(=O)c1sc(NC(=O)c2csc3c2CCCC3)nc1C | 149% (active)
CCCCOc1ccc(-c2nnc(-c3ccco3)o2)cc1 | 130% (active)
S=C(Nc1cccc(Br)c1)N1CCn2cccc2C1c1cccnc1 (stereo not given) | 90.5% (inactive)
C/C(=N\NC(=O)OC(C)(C)C)c1ccc[nH]1 | 130% (active)
COc1cc(SC)ccc1C(=O)NCCOc1ccccc1Cl | 141% (active)
COc1ccc(-n2c(C)cc(C(=O)CSc3nnc(-c4cccs4)o3)c2C)cc1 | 85.5% (inactive)
COC(=O)Nc1nc2ccc(Sc3ccccc3)cc2[nH]1 | 135% (active)
CCCn1nc(C(=O)N2CCCc3ccccc32)c2ccccc2c1=O | 97.4% (inactive)
CCOc1ccc2nc(/N=C/c3nc(-c4ccccc4)oc3O)sc2c1 | 104% (inactive)
CC(C)c1nc(CNC(=O)CC2C(=O)NCCN2Cc2ccoc2)cs1 (stereo not given) | 101% (inactive)
COc1cc(OC)cc(-c2nc(=S)n3ccsc3n2)c1 | 108% (inactive)
COc1cccc(/C(C)=N/Nc2ncc(Cl)cc2Cl)c1 | 126% (inactive)
